CYP2C9 inhib – human CYP2C9 inhibition. P11712. CYP2C9 Supersomes, luciferin-H conversion, luminescence. inhibition, % at 5 µM. 20% of 96,000 active. AID 777;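 active = blocking of liver enzyme CYP2C9 beyond about 50% at 5 µM, limit read from the data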
EphB4 ephrin blk – blocks human EphB4 binding to ephrin-B2. EphB4 LBD / TNYL-RAW-Alexa532 peptide, fluorescence polarization. inhibition, % at 7 µM. 0.15% of 97,000 active. AID 720. P54760;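 active = inhibition above the screen-wide mean inhibition plus 3 SD, cut at about 15% in these data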;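 note: 0% = DMSO wells and 100% = excess unlabeled TNYL-RAW peptide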
CYP2C9 act – increases human cytochrome P450 2C9 activity; P11712; activation factor at 5 µM; recombinant CYP2C9, luciferin-H conversion, luminescence; stronger effect = higher value; factor 1 = untreated enzyme, 0 = blocked; 1.4% of 96,000 active;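 active = activation factor of 2 or more for CYP2C9 at a 5 µM dose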;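 note: 0 = sulfaphenazole-blocked wells and 1 = vehicle-only wells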
CYP2C19 activ – cytochrome P450 2C19 (human) activation | P33261 | recombinant CYP2C19, luciferin-H EGE luminescence; stronger effect = higher value; 0 = fully inhibited enzyme, 1 = untreated enzyme | activation factor at 5 µM | 96,000 tested, under 10 active | AID 1025;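 active = activation factor of at least 2 at 5 µM in the primary screen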;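 note: 0 = wells with 2.5 mM tranylcypromine and 1 = vehicle-only wells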
Target sequence (P33261 whole entry, looked up): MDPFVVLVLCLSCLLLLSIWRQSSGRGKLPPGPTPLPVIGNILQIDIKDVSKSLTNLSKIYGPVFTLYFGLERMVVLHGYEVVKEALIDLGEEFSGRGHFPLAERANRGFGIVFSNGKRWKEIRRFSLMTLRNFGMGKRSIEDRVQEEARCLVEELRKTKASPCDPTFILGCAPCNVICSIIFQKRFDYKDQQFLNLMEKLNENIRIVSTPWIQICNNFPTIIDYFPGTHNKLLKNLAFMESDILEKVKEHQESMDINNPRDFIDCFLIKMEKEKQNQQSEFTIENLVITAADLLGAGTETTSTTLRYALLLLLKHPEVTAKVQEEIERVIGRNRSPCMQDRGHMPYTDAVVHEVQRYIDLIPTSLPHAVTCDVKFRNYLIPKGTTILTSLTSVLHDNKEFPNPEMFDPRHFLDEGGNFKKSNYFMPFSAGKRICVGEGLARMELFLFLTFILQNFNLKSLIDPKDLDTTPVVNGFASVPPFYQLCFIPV
CYP2C19 inh – inhibitors of human CYP2C19; 21% of 96,000 active; inhibition, % at 5 µM; CYP2C19 Supersomes, luciferin-H EGE luminescence, 30 min; P33261; AID 778;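 active = CYP2C19 inhibition above a set limit at 5 µM in the primary screen, cut at about 50% in these data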;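 note: plate controls were negative control wells for no effect and 2.5 mM tranylcypromine positive control for full effect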
Numbers without * were called inactive; x = no result shown. Compounds with a hit are over-represented: about 27% of the library has one in this group of screens.

SMILES | CYP2C9 inhib | EphB4 ephrin blk | CYP2C9 act | CYP2C19 activ | CYP2C19 inh
COC(=O)CSc1nnc(CNc2nc(-c3ccccc3)cs2)n1C | x | 1 | x | x | x
CCOC(=O)c1[nH]c(C)c(C(=O)NCCc2ccc(OC)cc2)c1C | 72* | x | 0.3 | 0.7 | 32
COCCN(CCOC)C(=O)c1c[nH]c2ccc(S(=O)(=O)N(C)c3ccc(F)cc3)cc2c1=O | 18 | 4 | 0.8 | 1.1 | -6
COc1cccc(Cn2nnc(C(=O)Nc3cc(Cl)ccc3OC)c2N)c1 | -106 | 1 | 2.1* | 1 | -4
Cn1c(CS(=O)Cc2c(Cl)cccc2Cl)nnc1SCc1c(Cl)cccc1Cl (stereo not given) | 34 | -2 | 0.7 | 0.4 | 55*
Cn1cc(S(=O)(=O)Nc2cccc(F)c2)c(=O)n(C)c1=O | 12 | -7 | 0.9 | 0.8 | 20
Cn1c(N2CCCC2)nc2c1c(=O)n(Cc1cccc(F)c1)c(=O)n2C | 81* | 2 | 0.2 | 1 | 2
O=C(CCCOc1ccc(Cl)cc1Cl)NCC1CCCO1 (stereo not given) | x | 4 | x | x | x
CCOc1ccc(N2C(=O)CC(NCc3ccc(F)cc3)C2=O)cc1 (stereo not given) | 15 | 3 | 0.9 | 0.8 | 16
O=C(Nc1c(C(=O)N2CCCC2)cnn1-c1ccccc1)c1cccc(F)c1 | x | -1 | x | x | x
Cc1ncc([N+](=O)[O-])n1CCOC(=O)c1ccc(Cl)cc1Cl | 22 | -2 | 0.8 | 0.5 | 51*
Cc1onc(-c2ccccc2)c1C(=O)Nc1ccc(S(=O)(=O)NC2=NCCCCC2)cc1 | 12 | 20* | 0.9 | 1 | 1
O=C(CN1CCOCC1)N(c1ccccc1)c1ccc2ccccc2c1 | 45 | -1 | 0.6 | 0.2 | 76*
N#CC1=C(N)SC(N)=C(C#N)C1C1CC=CCC1 (stereo not given) | 48 | 1 | 0.5 | 0.2 | 84*
Cc1ccc(NC(=O)c2ccc(Cl)c(N3C(=O)C=CC3=O)c2)cc1 | 62* | 9 | 0.4 | 1 | -2
O=C(O)C1CCCCC1C(=O)NCCc1cccc(Cl)c1 (stereo not given) | 26 | 3 | 0.7 | 0.7 | 30
CCC(=O)N(CCC(Cc1ccccc1)c1ccc2c(c1)OCO2)Cc1ccccc1F (stereo not given) | 96* | 3 | 0 | 0 | 96*
COCCOC(=O)C(C#N)c1nc2ccccc2nc1N1CCN(Cc2ccccc2)CC1 (stereo not given) | 91* | x | 0.1 | 0.2 | 80*
COc1cc(C2CC(=O)NC3=C2C(=O)CC(C)(C)C3)ccc1O (stereo not given) | 1 | 1 | 1 | 1 | 0
CCOC(=O)N1CC=C2C(C#N)=C(N)C(C#N)(C#N)[C@H](c3ccc(OC(C)C)c(OCC)c3)[C@H]2C1 | 74* | 9 | 0.3 | 0.6 | 39
CC(C)CCN=Cc1c(O)n(-c2ccccc2)c(=O)c2ccccc12 | 16 | -1 | 0.8 | 0.8 | 19
CCCCC(CC)C(=O)NCCc1ccc(S(N)(=O)=O)cc1 (stereo not given) | 59* | -6 | 0.4 | 0.9 | 9
CCc1cc2c(=O)c(-c3cnn(-c4ccccc4)c3)c(C)oc2c(CN2CCCCC2)c1O | 28 | -9 | 0.7 | 0.5 | 46
COc1cc(-c2nnc(COC(=O)c3c4c(nc5ccccc35)CCCC4)o2)cc(OC)c1OC | 79* | -9 | 0.2 | 0.3 | 68*
Clc1ccc(CO/N=C/c2c(-c3ccccc3)nc3n2CCS3)c(Cl)c1 | 65* | -1 | 0.4 | 0.9 | 12
SMILES | CYP2C9 inhib | EphB4 ephrin blk | CYP2C9 act | CYP2C19 activ | CYP2C19 inh
O=C(NCCO)c1cc2ccccc2cc1O | 24 | 2 | 0.8 | 0.9 | 12
O=C(Oc1ccc(-c2ccccc2)cc1)N1CCOCC1 | -20 | 2 | 1.2 | 1.1 | -9
COCn1c(COc2ccc3ccccc3c2)nc2ccccc21 | x | 1 | x | x | x
O=C(c1ccccc1NS(=O)(=O)c1ccc(F)cc1)N1CCCC1 | 11 | 2 | 0.9 | 0.7 | 31
CCn1c(SCC(=O)Nc2cccc(OC)c2)nnc1-c1ccc(Cl)cc1 | -6 | 5 | 1.1 | 1 | 0
CN(C)C(=O)CSc1nnc(-c2cnccn2)n1C | x | -1 | x | x | x
C=CCn1c(SCC(=O)NCCOC)nc2scc(-c3ccco3)c2c1=O | 83* | 3 | 0.2 | 0.2 | 78*
O=C(CN(C(=O)CSc1nnc(COc2ccccc2)o1)c1ccc(F)cc1)NC1CCCC1 | 14 | 0 | 0.9 | 0.8 | 16
S=P(c1ccc(N2CCOCC2)cc1N1CCOCC1)(N1CCOCC1)N1CCOCC1 | 18 | x | 0.8 | 0.7 | 25

Compound activity from PubChem.
